FGF22 binding: binders of human FGF22 protein, primary screen, FGF22 synaptogenesis inhibitor project, biophysical, thermal shift, single point | Fibroblast growth factor 22 (Homo sapiens), Q9HCT0 | recombinant FGF22 thermal shift, SYPRO orange fluorescence; percent of sucrose octasulfate shift, DMSO zero | activity (Tm shift, normalised), % at 9.99 µM | 1.5% of 340,000 active;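 active means mean Tm shift, scaled 0 neutral to 100 positive control, at about 1.3% or above, every replicate too, limit read from the data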
ADAM17 inh: ADAM17 inhibitors, primary screen, biochemical, QFRET; recombinant ADAM17, EDANS/DABCYL FRET peptide cleavage; Disintegrin and metalloproteinase domain-containing protein 17 (Homo sapiens), P78536; inhibition, % at 6.95 µM; 0.83% of 370,000 active;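 active means inhibition above the mean of compounds lying between control limits plus 3 SD, set per campaign, cut at about 8.5% in these data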;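 further: 0% = DMSO-only wells as the low control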
ADAM10 inh: human ADAM10 inhibitors, primary screen, biochemical, QFRET, HTS; Disintegrin and metalloproteinase domain-containing protein 10 (Homo sapiens), O14672; recombinant ADAM10, EDANS/DABCYL FRET peptide cleavage, 3 h; inhibition, % at 7 µM; 0.62% of 370,000 active; AID 720582, 2013;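 active means inhibition above a per-campaign cutoff equal to the mean of compounds falling between control-based bounds plus 3 SD, cut at about 20% in these data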;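 further: 0% = DMSO wells while the 100% control is not disclosed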
Target sequence (O14672 214-748 limits assumed): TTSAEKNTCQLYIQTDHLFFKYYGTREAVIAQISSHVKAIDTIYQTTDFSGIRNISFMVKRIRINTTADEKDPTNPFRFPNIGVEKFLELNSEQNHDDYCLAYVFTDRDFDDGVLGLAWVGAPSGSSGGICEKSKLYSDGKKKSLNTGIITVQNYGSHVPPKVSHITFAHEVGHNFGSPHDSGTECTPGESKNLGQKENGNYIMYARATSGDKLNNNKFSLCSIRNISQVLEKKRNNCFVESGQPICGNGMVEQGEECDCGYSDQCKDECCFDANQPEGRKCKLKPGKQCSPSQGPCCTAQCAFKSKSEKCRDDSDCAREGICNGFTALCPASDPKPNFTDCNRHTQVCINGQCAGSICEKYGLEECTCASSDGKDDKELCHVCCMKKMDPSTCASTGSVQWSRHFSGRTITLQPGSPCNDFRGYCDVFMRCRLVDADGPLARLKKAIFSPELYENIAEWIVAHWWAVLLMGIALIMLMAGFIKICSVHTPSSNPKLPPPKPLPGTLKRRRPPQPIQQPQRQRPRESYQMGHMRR
proKLK7 act: proKLK7 zymogen activators, primary screen, biochemical, fluorescence intensity; 0.9% of 370,000 active; Kallikrein-7 (Homo sapiens), P49862; activation, % at 7 µM; purified proKLK7, EDANS-DABCYL substrate fluorescence; 100% is mature enzyme control, 0% vehicle;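 active means activation above the mean of all tested compounds plus 3 SD, computed per campaign excluding outliers beyond control limits, cut at about 13% in these data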
Ecoli rRNA inh: reduced GFP signal of wild-type E. coli, primary screen, bacterial rRNA inhibitor project, GFP/RFP fluorescence, OD600, single point. GFP signal change (wild-type ribosome), % (test concentration not listed). E. coli WT GFP vs humanized-ribosome RFP mutants, 24 h; hits give low values; DMSO median 0, no signal -100. 1.6% of 350,000 active;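 active means significant combined selectivity score with lowered wild-type GFP, culture density cut under 30%, mutant RFP and density less affected; inactive means any of these conditions unmet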
ADAM10 confirm: human ADAM10 inhibitors, confirmation, biochemical, QFRET, triplicate; shares compounds with ADAM10 inh; ADAM10 QFRET peptide cleavage, EDANS fluorescence; inhibition, % at 6.95 µM; 1% of 2,100 active; AID 743208, 2013;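 active means inhibition above about 20% chosen separately for each screening run, limit read from the data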;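 further: 0% = DMSO wells and 100% = marimastat wells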
ADAM17 counter: ADAM17 inhibitors, counter-screen for ADAM10 exosite inhibitor project, biochemical, QFRET, high throughput. shares compounds with ADAM10 inh. ADAM17 QFRET peptide cleavage, EDANS fluorescence. inhibition, % at 6.95 µM. 0.5% of 2,100 active;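 active means mean triplicate inhibition above the solvent-only control wells' mean plus 3 SD, cut at about 12% in these data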;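 further: 0% = DMSO wells and 100% = marimastat wells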
ADAM10 ctr: ADAM10 inhibitors, counter-screen for ADAM17 exosite inhibitor project, biochemical, FRET, human ADAM10; shares compounds with ADAM17 inh; recombinant ADAM10, EDANS/DABCYL FRET peptide cleavage, 3 h; inhibition, % at 6.95 µM; 47% of 2,900 active;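 active means mean inhibition over the triplicate runs exceeds the activity threshold set in the earlier primary screen, cut at about 20% in these data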;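 further: 0% = DMSO wells and 100% = marimastat wells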
ADAM17 confirm: ADAM17 inhibitors, hit retest, confirmation, biochemical, QFRET peptide cleavage; shares compounds with ADAM17 inh; recombinant ADAM17, EDANS/DABCYL QFRET peptide cleavage; inhibition, % at 6.95 µM; 65% of 2,900 active; AID 743257, 2014;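 active means mean inhibition across replicates above the hit cutoff set in the primary screen, cut at about 8.5% in these data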;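 further: 0% = DMSO wells and 100% = marimastat wells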
Numbers without * were called inactive; x = no result given. Only some compounds are listed: those with a hit (about 3.8% of all), similar ones and a draw of the others.

SMILES | FGF22 binding | ADAM17 inh | ADAM10 inh | proKLK7 act | Ecoli rRNA inh | ADAM10 confirm | ADAM17 counter | ADAM10 ctr | ADAM17 confirm
CN(C)CC/C=C1/c2ccccc2Sc2c(O)cc(Cl)cc21 | x | -3 | -3 | 0 | x | x | x | x | x
COC(=O)[C@H](CC(C)C)N(CCCc1cn(Cc2ccc(C)cc2)nn1)S(=O)(=O)c1ccccc1Br | x | 13* | 23* | 0 | x | 5 | 2 | 24* | 16*
C[C@@H]1CN(C)C(=O)Cc2cc(N)ccc2O[C@@H]1CN(C)S(C)(=O)=O | x | x | x | x | 0 | x | x | x | x
Cc1ccc(S(=O)(=O)N/N=C/c2cccc3c2OCCO3)cc1 | -1 | -3 | -13 | 0 | x | x | x | x | x
O=S(=O)(NC1c2cccc3cccc(c23)C1Sc1ncccn1)c1ccc(Cl)cc1 (centres undefined) | 0 | 9.7* | 25* | 0 | -16 | 7 | 4 | 28* | 14*
Cc1ccc(S(=O)(=O)N(Cc2ccc(Cl)cc2)c2ccccc2C(=O)NCc2ccco2)cc1 | x | 11* | 22* | 0 | x | 6 | 2 | 19 | 12*
Nc1cc([N+](=O)[O-])ccc1O | 0 | 6 | -7 | 0 | 4 | x | x | x | x
O=S(=O)(Cc1ccccc1)N1[C@@H]2CNC[C@H]1C2c1ccc(/C=C/c2ccccc2)cc1 (some centres undefined) | x | x | x | x | -54 | x | x | x | x
O/N=C/c1cc(Br)ccc1OCc1ccccc1F | x | 9.1* | 21* | 0 | x | 5 | 1 | 30* | 17*
COc1ccc(NC(=O)N(C)C[C@H]2Oc3ccc(NC(=O)Nc4ccc5c(c4)OCO5)cc3CC(=O)N([C@@H](C)CO)C[C@H]2C)cc1 | 0 | x | x | x | -7 | x | x | x | x
COc1ccc(-n2c(SCC(=O)Nc3cc(C)c(NC(=O)c4ccccc4)cc3OC)nnc2-c2ccco2)cc1 | x | 12* | 24* | 0 | x | 5 | 5 | 19 | 8.7*
O=C(Nc1cccc(Cl)c1)OCCOC(=O)Nc1cccc(Cl)c1 | x | 8 | 21* | 1 | -59 | 4 | 2 | x | x
COc1ccc(-c2csc3ncnc(Oc4cccc5ccc(C)nc45)c23)cc1 | 0 | 8.9* | 21* | 0 | 7 | 6 | 2 | 14 | 8
Cc1sc2ccccc2c1CNC[C@H]1O[C@@H](n2ccc(N)nc2=O)[C@H](O)[C@@H]1O | 0 | -2 | -1 | 0 | x | x | x | x | x
C/C=C(/C)C(=O)O[C@@H]1c2cc(OC)c(OC)c(OC)c2-c2c(cc3c(c2OC)OCO3)C[C@H](C)[C@]1(C)O | 0 | -4 | 1 | 0 | 7 | x | x | x | x
COc1ccc(NS(=O)(=O)c2cccc(N/C(=N\S(=O)(=O)c3ccccc3)c3ccc(F)cc3)c2)cc1 | 0 | 8.7* | 21* | 0 | -15 | 4 | 1 | 24* | 15*

Bioassay records (PubChem BioAssay)
